# Measured values as given in article PMC5700166.
# Molecular target: GST-Hu-p50 (Homo sapiens, UniProt P19838 7-356)
# Assay: protein-binding microarray (PBM); PBM: ~300 nM protein, 6 mM HEPES pH 7.8, 80 mM KCl, 0.5 mM EDTA, 0.5 mM EGTA, 6% glycerol, 35 ng/ul poly-dIdC, 1% milk, 1 h, room temperature; Ap Aiptasia and Nv Nematostella (sea anemones) / Co Capsaspora / Aq Amphimedon (sponge) / Dm Drosophila / Hu human; RHD is the Rel homology domain; high values mean tight binding
# Conditions: dsDNA, one strand shown
# Chain of GST-Hu-p50 (P19838 7-356): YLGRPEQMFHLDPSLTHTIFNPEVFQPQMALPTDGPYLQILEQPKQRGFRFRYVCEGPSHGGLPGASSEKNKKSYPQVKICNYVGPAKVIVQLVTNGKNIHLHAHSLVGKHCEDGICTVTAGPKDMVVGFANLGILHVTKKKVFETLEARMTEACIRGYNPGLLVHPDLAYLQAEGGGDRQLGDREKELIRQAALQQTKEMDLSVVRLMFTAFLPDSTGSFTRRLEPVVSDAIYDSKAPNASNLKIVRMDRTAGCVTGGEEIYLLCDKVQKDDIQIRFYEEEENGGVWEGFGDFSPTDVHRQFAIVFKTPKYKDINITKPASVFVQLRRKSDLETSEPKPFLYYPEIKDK
row,Sequence,binding signal [z-score]
1,CCGATTAACATCAATTTTTTCCCTGATGTTAATCGGGTCTTGATTCGCTTGACGCTGCTG,4.43
2,CCGATTAACATCAAAGATTTCCCTGATGTTAATCGGGTCTTGATTCGCTTGACGCTGCTG,4.86
3,CCGATTAACATCACGAAATTCCCTGATGTTAATCGGGTCTTGATTCGCTTGACGCTGCTG,5.1
4,CCGATTAACATCAATCAGCGGGGTGATGTTAATCGGGTCTTGATTCGCTTGACGCTGCTG,1.52
5,CCGATTAACATCAGGAAACACCCTGATGTTAATCGGGTCTTGATTCGCTTGACGCTGCTG,3.48
6,CCGATTAACATCAGGAAGTTACCTGATGTTAATCGGGTCTTGATTCGCTTGACGCTGCTG,1.42
7,CCGATTAACATCACTATTTTCCCTGATGTTAATCGGGTCTTGATTCGCTTGACGCTGCTG,3.18
8,CCGATTAACATCAGGGGAATGGATGATGTTAATCGGGTCTTGATTCGCTTGACGCTGCTG,4.59
9,CCGATTAACATCAGGGCAAAAAATGATGTTAATCGGGTCTTGATTCGCTTGACGCTGCTG,1.45
10,CCGATTAACATCATTAATGACGGTGATGTTAATCGGGTCTTGATTCGCTTGACGCTGCTG,1.09
11,CCGATTAACATCAGTATTCCCCATGATGTTAATCGGGTCTTGATTCGCTTGACGCTGCTG,5.14
12,CCGATTAACATCAGGAATTGCCCTGATGTTAATCGGGTCTTGATTCGCTTGACGCTGCTG,1.09
13,CCGATTAACATCACAAATTTCCCTGATGTTAATCGGGTCTTGATTCGCTTGACGCTGCTG,5.09
14,CCGATTAACATCAAGGGCTTCCCTGATGTTAATCGGGTCTTGATTCGCTTGACGCTGCTG,1.06
15,CCGATTAACATCAAATTCCCACGTGATGTTAATCGGGTCTTGATTCGCTTGACGCTGCTG,2.98
16,CCGATTAACATCAGCATTTTCCCTGATGTTAATCGGGTCTTGATTCGCTTGACGCTGCTG,3.25
17,CCGATTAACATCAGGGAGACCCCTGATGTTAATCGGGTCTTGATTCGCTTGACGCTGCTG,3.48
18,CCGATTAACATCAAGGGAAAAAATGATGTTAATCGGGTCTTGATTCGCTTGACGCTGCTG,4.89
19,CCGATTAACATCACGGGGTTGCCTGATGTTAATCGGGTCTTGATTCGCTTGACGCTGCTG,1.21
20,CCGATTAACATCACCGAACTAACTGATGTTAATCGGGTCTTGATTCGCTTGACGCTGCTG,1.23

row,Sequence,binding signal [z-score]
1,CCGATTAACATCACCGTTTTCCCTGATGTTAATCGGGTCTTGATTCGCTTGACGCTGCTG,3.18
2,CCGATTAACATCAATGGGATTCCTGATGTTAATCGGGTCTTGATTCGCTTGACGCTGCTG,1.23
3,CCGATTAACATCAATTGGGAAATTGATGTTAATCGGGTCTTGATTCGCTTGACGCTGCTG,2.69
4,CCGATTAACATCACCGGATTTCCTGATGTTAATCGGGTCTTGATTCGCTTGACGCTGCTG,2.28
5,CCGATTAACATCAACCAATTCCCTGATGTTAATCGGGTCTTGATTCGCTTGACGCTGCTG,2.54
6,CCGATTAACATCAGGAAAGTCCATGATGTTAATCGGGTCTTGATTCGCTTGACGCTGCTG,1.14
7,CCGATTAACATCAAATATTTCCCTGATGTTAATCGGGTCTTGATTCGCTTGACGCTGCTG,4.62
8,CCGATTAACATCACATTTCCCCATGATGTTAATCGGGTCTTGATTCGCTTGACGCTGCTG,5.25
9,CCGATTAACATCAAGAAATTCCTTGATGTTAATCGGGTCTTGATTCGCTTGACGCTGCTG,1.18
10,CCGATTAACATCAAAAATTTCCTTGATGTTAATCGGGTCTTGATTCGCTTGACGCTGCTG,1.32
11,CCGATTAACATCAATAATTTTCCTGATGTTAATCGGGTCTTGATTCGCTTGACGCTGCTG,1.12
12,CCGATTAACATCAGGGGAACTAATGATGTTAATCGGGTCTTGATTCGCTTGACGCTGCTG,4.28
13,CCGATTAACATCACGGACACCCCTGATGTTAATCGGGTCTTGATTCGCTTGACGCTGCTG,1.06
14,CCGATTAACATCAAAATTCCCTCTGATGTTAATCGGGTCTTGATTCGCTTGACGCTGCTG,5.19
15,CCGATTAACATCAATTTATCCCCTGATGTTAATCGGGTCTTGATTCGCTTGACGCTGCTG,4.37
16,CCGATTAACATCACTCTTTCCCCTGATGTTAATCGGGTCTTGATTCGCTTGACGCTGCTG,4.08
17,CCGATTAACATCACCTTTAGGAGTGATGTTAATCGGGTCTTGATTCGCTTGACGCTGCTG,1.11
18,CCGATTAACATCAAATAATTCCCTGATGTTAATCGGGTCTTGATTCGCTTGACGCTGCTG,5.03
19,CCGATTAACATCACAATTTTCCCTGATGTTAATCGGGTCTTGATTCGCTTGACGCTGCTG,4.58
